# Test results as given in ChEMBL document CHEMBL3433997, “St. Jude Leishmania screening dataset” (2016).
# Biological target: Solute carrier family 2, facilitated glucose transporter member 1 (Homo sapiens) (UniProt P11166)
# Test: ST_JUDE_LEISH: Cytotoxicity at 2uM final concentration against transgenic Leishmania Mexicana promastigotes LmGLUT1 that are glucose transport deficient and complemented with the human glucose transporter GLUT1. Activity is measured by DNA content using SYBR green in vitro
# Assay type: functional
# Sequence of Solute carrier family 2, facilitated glucose transporter member 1 (Homo sapiens) (P11166 whole entry): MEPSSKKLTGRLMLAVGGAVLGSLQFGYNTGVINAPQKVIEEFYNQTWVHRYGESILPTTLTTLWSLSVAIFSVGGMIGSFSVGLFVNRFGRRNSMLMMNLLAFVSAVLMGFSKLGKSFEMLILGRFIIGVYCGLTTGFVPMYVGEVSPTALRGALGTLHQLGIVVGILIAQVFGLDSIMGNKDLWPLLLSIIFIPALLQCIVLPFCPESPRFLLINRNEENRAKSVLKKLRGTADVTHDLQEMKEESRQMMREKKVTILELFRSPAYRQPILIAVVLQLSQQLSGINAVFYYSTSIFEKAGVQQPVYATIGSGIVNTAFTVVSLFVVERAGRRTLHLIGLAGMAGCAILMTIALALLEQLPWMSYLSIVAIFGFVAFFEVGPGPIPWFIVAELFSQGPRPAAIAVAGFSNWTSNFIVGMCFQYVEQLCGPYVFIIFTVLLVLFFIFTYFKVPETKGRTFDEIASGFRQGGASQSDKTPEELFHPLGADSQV
row,Structure (SMILES),inhibition [%]
1,Cc1ccccc1Oc1nc2ccccc2nc1SCC(=O)NC(C)C,2.29
2,O=C(/C=C/c1ccc(Cl)c(Cl)c1)NCCCCCN1CCC(NC(=O)NC2CCCC2)CC1,1.11
3,N#Cc1ccc2c(c1)CCN(CCC1CCC(Nc3ncnc4ccccc34)CC1)C2 (stereo not given),10.7
4,Cc1noc(C)c1-c1cccc(CNCc2ccc(-c3cccc(-c4nc5ccccc5[nH]4)c3)cc2)c1,-0.68
5,CO/C(=C\C=C\c1cc2cc(Cl)c(Cl)cc2[nH]1)C(=O)NCCCN1CC(C)N(C)CC1C (stereo not given),7.33
6,COCCn1c(-c2nc(-c3ccc(F)cc3)cnc2N)nc2ccccc21,0.54
7,N#CN1CC[C@H](CS(=O)(=O)c2cccc(Br)c2)C1,6.21
8,COc1cc(Cc2cnc(N)nc2N)cc(OCCCN2C(=O)c3ccccc3C2=O)c1OC,4.68
9,CCc1cn(CCOC)c2ccc(C(=O)N[C@@H](Cc3ccccc3)[C@H](O)CNC(C)(C)CCCC(C)C)cc12,0.24
10,CC(Nc1ncc(-c2ccsc2)c(-c2nccs2)n1)c1ccc2c(c1)OCCO2 (stereo not given),5.89
11,CN1CCN(c2nc(NCCc3ccc(O)cc3)nc(NCc3ccccc3-c3ccc(C(F)(F)F)cc3)n2)CC1,1.59
12,CCN1CCC(N(Cc2ccc(-c3ccc(C(F)(F)F)cc3)cc2)C(=O)Cn2c(CCc3cccc(F)c3F)cc(=O)c3c2CCCC3)CC1,0.35
13,CC(C)CC(=O)N(Cc1ccc(-c2ccc(CNC3Cc4ccccc4C3)cc2)cc1)C1CCNCC1,8.37
14,CC(CCCCOCCc1ccccc1)NCC(O)c1cc(Cl)c(N)c(Cl)c1 (stereo not given),2.66
15,O=C(/C=C/c1ccc([N+](=O)[O-])cc1)N1CCC(CCN2CCC(c3c[nH]c4ccccc34)CC2)CC1,2.33
16,CCN(CCCN1CCCCC1)c1cc(C)nc(Nc2ccc(Oc3ccccc3)cc2)n1,5.66
17,Cc1ccc(C)c(S(=O)(=O)Nc2ccc(Br)cc2C(=O)Nc2cccc(C(F)(F)F)c2)c1,0.14
18,Cn1nc(-c2ccc(NC(=O)Nc3cc(C(F)(F)F)ccc3F)cc2)c2cnc(NCCc3c[nH]cn3)nc21,3.35
19,Cc1cc(C)c(C)c(OCCCON2C(=N)N=C(N)NC2(C)C)c1C,1.55
20,COc1ccc(CNCc2ccc(F)cc2)cc1-c1ccc(OC)c(S(=O)(=O)NCCN2CCCC2)c1,5.21

row,Structure (SMILES),inhibition [%]
1,CCN(CC)CCNc1cc(C)nc(NC(=N)Nc2ccc(Cl)cc2)n1,6
2,COc1cc(Br)c(NC(=O)Nc2ccc(C(F)(F)F)c(O[C@@H]3CCN(C)C3)c2)cc1OC,2.53
3,CCc1cc2c(cc1OCCN(C)C)N(C(=O)Nc1ccc(-c3ccncc3)c(Cl)c1)CC2,6.82
4,NC1CCN(CCc2ccc(NS(=O)(=O)c3cccc4ccccc34)cc2)CC1,-0.69
5,CCCCCN1CCCC(NS(=O)(=O)c2ccc(C(=O)Nc3ccc(C(F)(F)F)cc3)cc2)C1 (stereo not given),6.19
6,O=C(Nc1ccc(C(F)(F)F)cc1)c1ccc(S(=O)(=O)NC2CCN(Cc3ccccc3)C2)cc1 (stereo not given),5.58
7,CCCO[C@H](C(=O)OC)[C@@H](CC1Cc2ccccc2C1)C(=O)NCCC1=CCCCC1,1.54
8,CCn1c(-c2nonc2N)nc2c(-c3cccc(Cl)c3)ncc(OCCCNCc3cnc(C)nc3N)c21,0.16
9,COc1cccc(-c2nn(C)c3sc(C(=O)NCCN4CCN(c5ccccc5F)CC4)cc23)c1,-0.88
10,CCN(c1cc(C)nc(Nc2ccc(Cl)cc2)n1)[C@H]1CCN(Cc2ccccc2)C1,9.15
11,COc1ccc(Cl)cc1NC(=O)C(C)Nc1ccc(-c2ccccc2)cc1 (stereo not given),2.84
12,COC(=O)CCCCOc1cc(Cc2cnc(N)nc2N)cc(OC)c1OC,2.26
13,COc1ccc2nccc(NC(=O)C3CCC(NCc4cnc(SC)c([N+](=O)[O-])c4)CC3)c2n1 (stereo not given),10.5
14,CC1CCN(CCCNc2ccc(C(=O)Nc3ccc(C(F)(F)F)cc3)cc2[N+](=O)[O-])CC1,4.71
15,CNS(=O)(=O)CCNCc1ccc(-c2ccc3ncnc(Nc4ccc(OCc5ccccc5)cc4)c3c2)o1,6.09
16,Cc1ccc(Nc2nccc(NCC(O)c3cccc(C)c3)n2)cc1 (stereo not given),5.47
17,COc1cc(Cn2ccc3c4c(N)nc(N)nc4ccc32)cc(OC)c1OC,86.3
18,Cc1cc(=NN=Cc2ccccn2)c2cc(F)ccc2[nH]1,4.3
19,COc1ccc(-c2nc3cccnc3n2CC(=O)Nc2cc(Cl)c(Cl)cc2Cl)c(OC)c1,-3.62
20,CCc1ccc(S(=O)(=O)Nc2ccc(CCN3CCC(N4CCCCC4)CC3)cc2)cc1,13.9

# Biological target: Hexose transporter 1 (Plasmodium falciparum) (UniProt O97467)
# Test: ST_JUDE_LEISH: Cytotoxicity at 2uM final concentration against transgenic Leishmania Mexicana promastigotes LmPfHT that are glucose transport deficient and complemented with the Plasmodium falciparum hexose transporter. Activity is measured by DNA content using SYBR green in vitro
# Assay type: functional
row,Structure (SMILES),inhibition [%]
1,Cc1ccccc1Oc1nc2ccccc2nc1SCC(=O)NC(C)C,2.25
2,O=C(/C=C/c1ccc(Cl)c(Cl)c1)NCCCCCN1CCC(NC(=O)NC2CCCC2)CC1,1.93
3,N#Cc1ccc2c(c1)CCN(CCC1CCC(Nc3ncnc4ccccc34)CC1)C2 (stereo not given),3.96
4,Cc1noc(C)c1-c1cccc(CNCc2ccc(-c3cccc(-c4nc5ccccc5[nH]4)c3)cc2)c1,-1.65
5,CO/C(=C\C=C\c1cc2cc(Cl)c(Cl)cc2[nH]1)C(=O)NCCCN1CC(C)N(C)CC1C (stereo not given),5.89
6,COCCn1c(-c2nc(-c3ccc(F)cc3)cnc2N)nc2ccccc21,-2.08
7,N#CN1CC[C@H](CS(=O)(=O)c2cccc(Br)c2)C1,4.67
8,COc1cc(Cc2cnc(N)nc2N)cc(OCCCN2C(=O)c3ccccc3C2=O)c1OC,5.99
9,CCc1cn(CCOC)c2ccc(C(=O)N[C@@H](Cc3ccccc3)[C@H](O)CNC(C)(C)CCCC(C)C)cc12,1.3
10,CC(Nc1ncc(-c2ccsc2)c(-c2nccs2)n1)c1ccc2c(c1)OCCO2 (stereo not given),5.47
11,CN1CCN(c2nc(NCCc3ccc(O)cc3)nc(NCc3ccccc3-c3ccc(C(F)(F)F)cc3)n2)CC1,2.22
12,CCN1CCC(N(Cc2ccc(-c3ccc(C(F)(F)F)cc3)cc2)C(=O)Cn2c(CCc3cccc(F)c3F)cc(=O)c3c2CCCC3)CC1,0.64
13,CC(C)CC(=O)N(Cc1ccc(-c2ccc(CNC3Cc4ccccc4C3)cc2)cc1)C1CCNCC1,5.79
14,CC(CCCCOCCc1ccccc1)NCC(O)c1cc(Cl)c(N)c(Cl)c1 (stereo not given),0.7
15,O=C(/C=C/c1ccc([N+](=O)[O-])cc1)N1CCC(CCN2CCC(c3c[nH]c4ccccc34)CC2)CC1,3.09
16,CCN(CCCN1CCCCC1)c1cc(C)nc(Nc2ccc(Oc3ccccc3)cc2)n1,5.07
17,Cc1ccc(C)c(S(=O)(=O)Nc2ccc(Br)cc2C(=O)Nc2cccc(C(F)(F)F)c2)c1,0.63
18,Cn1nc(-c2ccc(NC(=O)Nc3cc(C(F)(F)F)ccc3F)cc2)c2cnc(NCCc3c[nH]cn3)nc21,3.29
19,Cc1cc(C)c(C)c(OCCCON2C(=N)N=C(N)NC2(C)C)c1C,-0.22
20,COc1ccc(CNCc2ccc(F)cc2)cc1-c1ccc(OC)c(S(=O)(=O)NCCN2CCCC2)c1,6.27

row,Structure (SMILES),inhibition [%]
1,CCN(CC)CCNc1cc(C)nc(NC(=N)Nc2ccc(Cl)cc2)n1,6.42
2,COc1cc(Br)c(NC(=O)Nc2ccc(C(F)(F)F)c(O[C@@H]3CCN(C)C3)c2)cc1OC,2.26
3,CCc1cc2c(cc1OCCN(C)C)N(C(=O)Nc1ccc(-c3ccncc3)c(Cl)c1)CC2,6.4
4,NC1CCN(CCc2ccc(NS(=O)(=O)c3cccc4ccccc34)cc2)CC1,-3.38
5,CCCCCN1CCCC(NS(=O)(=O)c2ccc(C(=O)Nc3ccc(C(F)(F)F)cc3)cc2)C1 (stereo not given),4.12
6,O=C(Nc1ccc(C(F)(F)F)cc1)c1ccc(S(=O)(=O)NC2CCN(Cc3ccccc3)C2)cc1 (stereo not given),5.18
7,CCCO[C@H](C(=O)OC)[C@@H](CC1Cc2ccccc2C1)C(=O)NCCC1=CCCCC1,1.34
8,CCn1c(-c2nonc2N)nc2c(-c3cccc(Cl)c3)ncc(OCCCNCc3cnc(C)nc3N)c21,-3.01
9,COc1cccc(-c2nn(C)c3sc(C(=O)NCCN4CCN(c5ccccc5F)CC4)cc23)c1,2.01
10,CCN(c1cc(C)nc(Nc2ccc(Cl)cc2)n1)[C@H]1CCN(Cc2ccccc2)C1,7.78
11,COc1ccc(Cl)cc1NC(=O)C(C)Nc1ccc(-c2ccccc2)cc1 (stereo not given),2.75
12,COC(=O)CCCCOc1cc(Cc2cnc(N)nc2N)cc(OC)c1OC,1.3
13,COc1ccc2nccc(NC(=O)C3CCC(NCc4cnc(SC)c([N+](=O)[O-])c4)CC3)c2n1 (stereo not given),10.3
14,CC1CCN(CCCNc2ccc(C(=O)Nc3ccc(C(F)(F)F)cc3)cc2[N+](=O)[O-])CC1,1.65
15,CNS(=O)(=O)CCNCc1ccc(-c2ccc3ncnc(Nc4ccc(OCc5ccccc5)cc4)c3c2)o1,6.17
16,Cc1ccc(Nc2nccc(NCC(O)c3cccc(C)c3)n2)cc1 (stereo not given),4.73
17,COc1cc(Cn2ccc3c4c(N)nc(N)nc4ccc32)cc(OC)c1OC,83.5
18,Cc1cc(=NN=Cc2ccccn2)c2cc(F)ccc2[nH]1,5.11
19,COc1ccc(-c2nc3cccnc3n2CC(=O)Nc2cc(Cl)c(Cl)cc2Cl)c(OC)c1,-1.91
20,CCc1ccc(S(=O)(=O)Nc2ccc(CCN3CCC(N4CCCCC4)CC3)cc2)cc1,14.9
